Reference: PubChem BioAssay (NCI)
This is part of a sample that, as a whole, favours compounds with a hit. Of some 79,000 tested, about 15% had one in any assay. Unmarked numbers belong to inactive results. Activity calls are given as the source filed them. Rule as the data show it: active = growth inhibition above about 70%; inactive = the rest.

Experiment: NCI Yeast Anticancer Drug Screen. Data for the bub3 strain (AID 167)
Settings: S. cerevisiae bub3 mutant strain, active compounds read high; at 50.0 µM unless noted
In short: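 Yeast carrying a defined mutation is treated with each compound, and growth is compared with that of vehicle-exposed cells to give inhibition.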

Row | SMILES | growth inhibition
1 | O=C(C1=CCCCC1)c1ccc(-c2ccccc2)cc1 | -6.15%
2 | COc1ccc(C=O)c(Cl)c1OC | -7.85%
3 | CS(=O)(=O)OCC1OC(n2ncc(=O)[nH]c2=O)C(O)C1O (stereo not drawn) | 2.95%
4 | Cc1ccc(C(C)C)c(Oc2cc(C)ccc2C(C)C)c1 | -17.5%
5 | CC(C)(C)C1CCC2c3c([nH]c4ccccc34)C3C(=O)N(c4cc(Br)cc(Br)c4)C(=O)C3C2C1 (stereo not drawn) | 21.8%
6 | O=C(O)CCCn1nnc2c(=O)[nH][nH]c(=O)c21 | -0.25%
7 | Cc1cc(NC(=O)C(=O)Cc2nc3ccccc3s2)ccc1Cl | 10.9%
8 | O=c1/c(=C/c2ccccc2[N+](=O)[O-])sc2nc3ccccc3n12 | -21.9%
9 | O=P(CSCCO)(c1ccccc1)c1ccccc1 | -11.9%
10 | COc1cccc(/C=C/c2cnc3ccccc3n2)c1OC | -6.7%
11 | Cc1cccc(C(=O)NNC(=O)C(=O)NNC(=O)c2cccc(C)c2)c1 | 24.6%
12 | CN=Nc1c(O)[nH]c2ccc(C)cc12 | -8.15%
13 | CCOC(=O)c1cn[nH]c1C | -3.05%
14 | [N-]=[N+]=Nc1c2c(nc3ccccc13)CCCC2 | 0.3%
15 | NC(=O)c1ccc(-c2csc(=S)[nH]2)s1 | -19.1%
16 | Nn1nnc2ccccc21 | 7.1%
17 | Cn1c2ccccc2c(=O)c2[nH]c3ccccc3c21 | 83.3% (active)
18 | CCCCCCCCCCCCCCCCCC(=O)N1CCN(C(=O)CCCCCCCCCCCCCCCCC)C1 | -1.25%
